Laboratory results published in PubChem BioAssay (NCI).
Compounds without any hit were thinned out: in the full panel of roughly 83,000, 20% have a hit.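 Method: cells in 96-well plates; compound added at one concentration; 48 h incubation; percent growth measured; values under 10 scored active.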 A number with no mark means an inactive call. Calls of active or inactive are those of the source.

Each compound was assayed on OVCAR-3 ovarian (assay: NCI-60 one-dose screen, 48 h (100 = growth as untreated, 0 = no growth, -100 = all killed)). Conditions: 10 µM unless noted.
Description: Growth inhibition of the OVCAR-3 human tumor cell line is measured as a screen for anti-cancer activity. Cells are grown in 96 well plates and exposed to the test compound for 48 hours. Compounds are tested at a single concentration, which is 10^-5 M for most compounds. The reported endpoint is percent growth (GI% or GIPRCNT), where numbers from 0 - 100% represent growth inhibition, and numbers from -100% - 0 represent cell death. For example, a value of 40 represents 60% growth inhibition. A value of 0 means no net growth occurred over the course of the experiment. A value of -40 indicates 40% of cells at the beginning of the experiment died by the end of the experiment. A value of -100 means all cells are dead at the end of the experiment.
NCI-60 Human Tumor Cell Lines Screen was performed using the standard one-dose NCI protocol, which is described in more detail at https://dtp.cancer.gov/discovery_development/nci-60/default.htm.
Compounds with GIPRCNT values below 10 were considered active. Activity score was based on GIPRCNT using the following formula: […]
Score is 0 for GIPRCNT values of 100 or above, 50 for GIPRCNT values of 0, and 100 for GIPRCNT values of -100.

Question: How did the growth turn out when `ClC1=NC(Cl)C(Cl)=N/C1=N\c1ncn[nH]1` (stereo not given) was run?
Answer: -82.2% (active)

Question: For `CC(=O)CC(c1ccc([N+](=O)[O-])cc1)c1c(O)c2ccccc2oc1=O` (stereo not given), which growth is on record?
Answer: 109%

Question: Which growth does the source give for `O=c1c2cc(Br)cc(Br)c2nc(-c2ccc(Cl)cc2)n1/N=C/c1cccc(F)c1` here?
Answer: 49.8%

Question: For `O=S(=O)(Nc1ccc2ccccc2c1)N1CCCCC1`, which growth is on record?
Answer: 53.2%

Question: For `O=C(CCl)N1c2ccccc2Oc2ccc3ccccc3c21`, which growth is on record?
Answer: -95.1% (active)

Question: How did the growth turn out when `O=C1C(Cl)=C(Nc2cccc3ccccc23)C(=O)c2ccccc21` was run?
Answer: 39%

Question: How did the growth turn out when `COc1ccc([C@H]2c3[nH]c4ccccc4c3C[C@H]3C(=O)N(CCCCCCC(=O)NO)CC(=O)N23)cc1` was run?
Answer: 33.9%

Question: Which growth does the source give for `NS(=O)(=O)c1ccc(CCn2c(SCC(=O)N/N=C/c3ccccc3O)nc3ccccc3c2=O)cc1` here?
Answer: 23.8%

Question: `CC(C)c1ccc(-c2cnc3nonc3n2)cc1` was tested. Which growth did it give?
Answer: 15.6%

Question: For `CC(C)(C)OC(=O)N1CCCN(CCNc2nccc(-c3c(-c4cccc(O)c4)nc4sccn34)n2)S1(=O)=O`, which growth is on record?
Answer: 119%

Question: For `c1ccc(CCn2cccc2)nc1`, which growth is on record?
Answer: 101%

Question: `O=C(/C=C/c1ccco1)c1ccccc1O` was tested. Which growth did it give?
Answer: 97%

Question: For `CCn1c(=O)c(C(=O)NCCCO)c(O)c2ccccc21`, which growth is on record?
Answer: 155%

Question: Which growth does the source give for `C=C(COC(C)=O)[C@H]1CC/C(C)=C/CC/C(C)=C/CC[C@@]2(C)O[C@H]2C1` here?
Answer: 121%

Question: `COc1cccc(NC(=O)OC(C)C)c1` was tested. Which growth did it give?
Answer: 121%

Question: How did the growth turn out when `CCCCCCCCCCCCNC(=O)N[C@H](C(=O)N[C@H]1/C=C/OCCNC(=O)/C=C/[C@H](C(C)C)NC1=O)C(C)C` was run?
Answer: 24.1%

Question: How did the growth turn out when `Cc1cc2nc(CN)[nH]c2cc1C` was run?
Answer: 100%

Question: `COc1cc(/C=C2\CN(C(=O)OC(C)(C)C)C/C(=C\c3ccc(O)c(OC)c3)C2=O)ccc1O` was tested. Which growth did it give?
Answer: 98.6%

Question: For `O=[N+]([O-])c1ccc(N=Nc2c(NNc3ccc([N+](=O)[O-])cn3)cc(S(=O)(=O)O)c3ccccc23)nc1`, which growth is on record?
Answer: -5.33% (active)

Question: `O=C(CCl)Nc1cc(O)c2c(c1)C(=O)c1cccc(O)c1C2=O` was tested. Which growth did it give?
Answer: -100% (active)

Question: How did the growth turn out when `Clc1ccc(Cl)c(N=Cc2ccc3c(c2)OCO3)c1` was run?
Answer: 115%

Question: Which growth does the source give for `CCCCCc1c(C)[nH]c(/C=C2\N=C(c3ccc[nH]3)C=C2Oc2ccc(OC)cc2)c1C` here?
Answer: -95% [100 µM] (active)

Question: Which growth does the source give for `CCOC(=O)c1ccc(NC(=O)CSC(N)=O)cc1` here?
Answer: 109%

Question: How did the growth turn out when `O=[N+]([O-])c1ccc(N/N=C/c2ccccc2O)nc1` was run?
Answer: 69.1%

Question: How did the growth turn out when `O=C(O/C(=C/c1ccccc1)C(F)(F)F)c1ccccc1` was run?
Answer: 103%

Question: For `CN(C)CCCN1c2ccccc2CCc2ccccc21`, which growth is on record?
Answer: 116%

Question: Which growth does the source give for `O=C(N/N=C/c1ccccc1O)c1ccncc1` here?
Answer: 18.2%

Question: With `CCCCCCCCCCCCNC(=O)N[C@H](C(=O)N[C@H]1/C=C/CCNC(=O)/C=C/[C@H](C)NC1=O)C(C)C` as the compound, how does the growth read?
Answer: -44.3% (active)

Question: How did the growth turn out when `CN1C2CCC1/C(=C\c1ccc(F)cc1)C(=O)/C2=C/c1ccc(F)cc1` was run?
Answer: 21%

Question: With `c1coc(CNc2c3ccccc3nc3ccccc23)c1` as the compound, how does the growth read?
Answer: 96.9%

Question: Which growth does the source give for `CCc1onc(-c2ccc(OC)cc2)c1-c1ccccc1OCCN(CC)CC` here?
Answer: 96.8%

Question: How did the growth turn out when `CCN(CC)c1ccc(/C=N/NC(=O)C[N+](C)(C)C)cc1` was run?
Answer: 110%

Question: Which growth does the source give for `COc1cccc(-c2nc3sccn3c2-c2ccnc(NCCN3CCCN(C)S3(=O)=O)n2)c1` here?
Answer: 91.2%

Question: Which growth does the source give for `CC(=O)N1N=C(C2C(=O)N(C)C(=O)N(C)C2=O)CC1c1ccccc1C(=O)O` (stereo not given) here?
Answer: 109%

Question: With `CC(C)[C@@]12C[C@@H](OC(=O)C3CO3)[C@@](C)(O1)[C@@H]1CC[C@@H](C)[C@H]1[C@@H]2OC(=O)/C=C/c1ccccc1` (stereo not given in full) as the compound, how does the growth read?
Answer: 90.4%

Question: How did the growth turn out when `COc1ccc(Cl)cc1Nc1nc(C(F)(F)F)ccc1C(=O)NN` was run?
Answer: 33.6%

Question: For `Cc1ccc(C)c2c1SC1=NNC(Oc3ccc(Cl)cc3)=C(C#N)C(=N)N12`, which growth is on record?
Answer: 110%

Question: `CCN(CC)c1ccc2c(cc1=O)[C@@H](NC(C)=O)CCc1cc(OC)c(OC)c(OC)c1-2` was tested. Which growth did it give?
Answer: -24.9% (active)

Question: `O=C1OCC2=C1C(c1ccccc1)c1cc3c(cc1N2CCO)CCC3` (stereo not given) was tested. Which growth did it give?
Answer: -21.6% (active)

Question: How did the growth turn out when `COc1ccc(C(=O)O)cc1.[Ag]` was run?
Answer: 99.7%
